# Screens (PubChem BioAssay)
# SUMO Mot1 rescue – yeast Mot1-301 growth rescue at high temperature, primary screen, SUMOylation pathway inhibitor project, S. cerevisiae, ATP luminescence, 38.5C; S. cerevisiae Mot1-301 growth rescue; percent above DMSO median, 100 means doubled; AID 2716, 2010; actives 1% (n = 320,000); growth rescue, % at 18.8 µM;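 active = every valid replicate shows activation above 250% relative to neutral control wells; inactive = the rest, any valid replicate at or below 250%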;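 also: OY570 slx delta 5 strain wells were the positive control but not used for scaling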
# ALR H2O2 inh – inhibitors of human ALR sulfhydryl oxidase, primary screen, biochemical, H2O2 detection, HRP-luminol luminescence, single point. FAD-linked sulfhydryl oxidase ALR (Homo sapiens), P55789. purified ALR, DTT oxidation. inhibition, % (test concentration not listed). actives 3.8% (n = 290,000). AID 485317, 2010;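 active = mean replicate inhibition above about 79%, with every replicate also reaching it, limit read from the data; inconclusive = only one of the two criteria met; inactive = mean below limit and not every replicate reaching it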
# Target sequence (P55789 whole entry, looked up): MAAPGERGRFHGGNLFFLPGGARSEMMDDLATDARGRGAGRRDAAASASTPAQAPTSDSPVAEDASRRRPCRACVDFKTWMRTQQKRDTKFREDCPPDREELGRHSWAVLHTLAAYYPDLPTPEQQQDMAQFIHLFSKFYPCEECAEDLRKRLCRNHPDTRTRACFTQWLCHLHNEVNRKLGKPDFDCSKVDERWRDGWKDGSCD
# AI-2 QS modul – Vibrio harveyi AI-2 quorum sensing modulators, primary screen, JMH597 strain, luminescence/OD600 ratio; Vibrio harveyi JMH597 AI-2 luminescence/OD600 ratio, 9 h; hits give low values; strain lacks LuxN and CqsS sensors; 0 = neutral-control median; activity change, % at 7.5 µM; actives 0.4% (n = 300,000); in the data active = activity change below about -75%, passing the limit was not always enough; inconclusive = no clear call, values can overlap the other calls;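 also: luminescence divided by OD600 gain over 9 h not by final OD600 alone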
# HIF act – HIF pathway transcriptional activators, primary screen, cell-based, U2OS HRE-luciferase, luminescence. actives 0.32% (n = 300,000). AID 1910, 2009. U2OS HRE-luciferase reporter; normalized: DMSO 0%, desferrioxamine 100%. activation, % at 7.5 µM (by protocol);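 active = mean activation of at least 10% of the iron chelator positive control signal, with at least half of replicates also reaching 10%; inconclusive = mean and replicate majority disagree about reaching 10%; inactive = mean and most replicates under 10%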
# Starred values were filed as active, the others as inactive; ? = inconclusive; . = no result given. Rows were chosen to be rich in hits. Some 4.8% of all compounds tested hit in one or more screens of this group.
SMILES,SUMO Mot1 rescue,ALR H2O2 inh,AI-2 QS modul,HIF act
Cc1ccc(NC(=O)CSc2nccn(-c3ccc4c(c3)OCCO4)c2=O)cc1,-16,99*,17,1
O=C(N/N=C/c1ccc(O)cc1)c1ccc(NC(=O)c2ccccc2Br)cc1,.,79*,26,1
COC(=O)c1ccc(C(C(=O)NCc2ccccc2)N(Cc2ccco2)C(=O)c2cnccn2)cc1 (stereo unspecified),5,1,20,174*
COc1ccc(/C=N/Nc2ncnc3sc4c(c23)CCCC4)cc1OC,0,.,26,10*
CN(C)c1ccc(C(=O)OCC#CCSc2nnc(-c3cccc4ccccc34)o2)cc1,-17,-6,.,.
CC(C)N(c1nnc(N)s1)C(C)C,6,97*,18,0
O=C(Nc1ccc(F)cc1F)c1cc(Cl)sc1Cl,-10,-16,14,0
COc1cc(/C=C2\SC(=Nc3ccccc3OC)NC2=O)ccc1O,7,99*,2,-15
Cc1ccc(C(C2=C(O)CC(C)(C)CC2=O)C2C(=O)CC(C)(C)CC2=O)s1 (stereo unspecified),0,98*,34,0
CCCCN(C(=O)c1ccc2c(c1)S(=O)(=O)N=C1CCCCCN12)c1c(N)n(CCCC)c(=O)[nH]c1=O,248,0,.,0
CN(C(=O)Cn1nc(C(=O)O)c2ccccc2c1=O)C1CCCCC1,13,0,.,.
NNc1nc(Nc2ccccc2)nc(Nc2ccccc2)n1,-10,-4,43,-1
COc1ccc(-n2c(=S)[nH]c3c(oc4ccccc43)c2=O)cc1,35,93*,-5,1
O=C(CN1C(=O)NC2(CCCCCCC2)C1=O)Nc1cccc(Br)c1,10,-10,.,.
S=C(NC1CCCC1)N1CCN(c2cccc(Cl)c2)CC1,417,-2,7,0
Cc1cc([N+](=O)[O-])nn1CCCC(=O)N1CCN(c2ccccc2)CC1,6,98*,14,0
Cc1ccc(NC(=S)NNC(=O)c2nn(C)c(C)c2Cl)cc1,-11,90*,4,2
O=c1[nH]ncc(N/N=C\c2ccc(O)cc2O)c1Cl,4,96*,13,0
O=C(CSCc1ccc(Cl)cc1Cl)Nc1ccc(O)cc1C(=O)O,2,98*,28,1
CN(C)C(CNC(=O)c1cc(S(=O)(=O)N2CCOCC2)ccc1F)c1cccs1 (stereo unspecified),-4,-3,.,.
COc1cc(CNc2ccc3c(c2)CCC3)cc(OC)c1O,0,99*,18,2
O=C(COc1ccc(Cl)cc1)Nc1ncc([N+](=O)[O-])s1,.,.,16,-2
O=C(Cn1ccc(NC(=O)OCc2ccccc2)nc1=O)NCc1nc2ccccc2[nH]1,-6,-1,.,.
Oc1c(Cl)cc(Cl)cc1CNc1nc2ccccc2[nH]1,-16,99*,-29,0
CC(/C=C1\SC(=S)N(CCCC(=O)Nc2ccc(C(=O)O)c(O)c2)C1=O)=C\c1ccccc1,0,97*,9,0
SMILES,SUMO Mot1 rescue,ALR H2O2 inh,AI-2 QS modul,HIF act
CC1CCc2sc(C(=O)N3CCN(c4ncccn4)CC3)cc2C1 (stereo unspecified),244,.,12,1
O=C(NC1CCC(O)CC1)c1ccc(-c2ccc(Cl)cc2)o1 (stereo unspecified),-8,11,23,4
Cc1ccc(NC(=S)NNC(=O)c2c(Cl)c(C)nn2C)cc1,-10,87*,13,0
CC(=O)N1CCOc2cc(S(=O)(=O)NCc3ccc(F)cc3)c(C)cc21,-2,-3,16,0
O=C(N/N=C/c1coc2ccc(Cl)cc2c1=O)c1cc(O)cc(O)c1,-41,96*,41,1
CCC(C)(C)NC(=O)C(c1ccc(OC)cc1)N(C(=O)CCC(=O)Nc1cc(C)on1)c1cc(OC)ccc1OC (stereo unspecified),2,-7,16,0
CCOc1ccc(N(CC(=O)NC2CCCCC2)C(=O)Cn2nnc(-c3ccc(C)o3)n2)cc1,.,.,9,1
O=C(Cn1c2[n+](c3ccc(C(F)(F)F)cc31)CCCCC2)Nc1ccc(Br)cc1,-12,-3,46,0
O=C1CC(Nc2ccc(N3CCOCC3)cc2)C(=O)N1CCc1ccccc1 (stereo unspecified),0,25,0,-1
Cc1occc1-c1nnc(SCC(=O)Nc2nc(-c3ccccc3)cs2)o1,-11,-8,12,1
